Laboratory results from PubChem BioAssay AID1117361 (Southern Research Institute, 2015).
Hit rate of the full screen: of about 3,600 compounds, about 900 (25%) were called active. The rule behind the calls is not given here. Only a sample is shown. Measured potencies and affinities stand elsewhere.

Each compound was assayed against Protein Tat (Human immunodeficiency virus type 1 group M subtype B (isolate HXB2)) (UniProt P04608) (assay: inhibitors of Tat binding to TAR RNA, dose response, counter-screen for Vif-APOBEC3G degradation inhibitor project, biochemical, fluorescence polarization, FAM-labeled TAR RNA (AID 1117361)). Conditions: outcome: dose series up to 100 µM unless noted; series mostly up to 100 µM.

SMILES	outcome
Cc1ccc(NC(=O)C(C)Sc2nc3nc(C)cc(C)n3n2)cc1 (centres undefined)	inactive
Cc1cc(C)n(-c2ncc(-c3ccccc3)nn2)n1	inactive
C=CCOC(=O)CN1C(=O)c2ccccc2C1=O	inactive
O=C(NC1CCCCC1)c1sc(=S)n2c1[nH]c(=O)c1ccccc12	inactive
Cc1ccc(-n2nnnc2SCn2nnc3ccccc3c2=O)cc1	inactive
Cc1cccc(CCNC(=O)CCc2nc(-c3ccccc3F)no2)c1	inactive
Cc1cc(C)nc(N(C#N)CN2C(=O)c3ccccc3S2(=O)=O)n1	inactive
CCOC(=O)CS(=O)(=O)c1ccc2ccccc2c1	inactive
Nc1ccc(S(=O)(=O)c2cc(O)c3ccccc3c2O)cc1	inactive
CCc1cc(C=NC2CCCCC2)c(O)s1	inactive
CN(C)NC(=S)NC1CCS(=O)(=O)C1 (centres undefined)	inactive
CCCOc1ccc2[nH]cc(C(=O)O)c(=O)c2c1	inactive
Cc1ccc(Oc2ccc(/C=N/O)cn2)cc1	inactive
O=S(=O)(Nc1ccc2c(c1)nc1n2CCN(Cc2ccccc2)C1)c1ccc(Cl)cc1	inactive
COCCCNc1nc2c(c(=O)n(C)c(=O)n2C)n1Cc1cccc(OC)c1	inactive
CCCCc1c(C)nc2ccc(Br)cc2c1SCCC#N	inactive
COc1cc2ccccc2nn1	inactive
COc1ccc(C)cc1Nc1c2c(nc3ccccc13)CCC2	inactive
CC(=O)Nc1nonc1NC(=O)CSC1=NCCS1	inactive
CNC(=O)CN1C(=O)NC2(CCc3ccccc32)C1=O (centres undefined)	inactive
O=C(CSc1nnc(CN2CCOCC2)n1-c1ccccc1)Nc1ccc(Cl)cc1	inactive
CC1(C)CC(=O)C2=C(C1)N(Cc1cccnc1)C(=O)C2(NC(=O)C1CC1)C(F)(F)F (centres undefined)	inactive
Cc1cc(C)cc(N(CCC#N)C(=O)CSc2nc3nc(C)cc(C)n3n2)c1	inactive

SMILES	outcome
Cc1c(C(=O)Nc2cccc([N+](=O)[O-])c2)csc1-c1ccccc1	inactive
O=C(Nc1ccc(C(=O)N2CCOCC2)cc1)c1ccccc1[N+](=O)[O-]	inactive
O=C(C1CCN(S(=O)(=O)N2CCOCC2)CC1)N1CCN(Cc2ccc3c(c2)OCO3)CC1	inactive
CN(CCO)CC(O)CN(c1ccccc1)c1ccccc1 (centres undefined)	inactive
COC(=O)c1c[nH]n2c(=O)c(Cc3ccc(F)cc3Cl)c(C)nc12	inactive
CCOC(=O)c1c(Nc2ccccc2N)cc(C)nc1C	inactive
O=C(CCc1nc(-c2ccccc2F)no1)NC1CCCCCC1	inactive
CCOc1ccc(N(CC(=O)Nc2ccccc2C(=O)NCc2ccco2)S(C)(=O)=O)cc1	inactive
CC1CN(Cc2cc(=O)[nH]c(C3CC3)n2)CC(C)O1 (centres undefined)	inactive
Cn1c(Cn2c(=O)sc3ccccc32)nnc1SCC(=O)NCc1ccc(F)cc1	inactive
Cc1cc(=O)oc2cc(OCC(=O)NCc3cccnc3)ccc12	inactive
Fc1cc(F)cc(NC(=S)NCCCN2CCOCC2)c1	inactive
COC(=O)c1ccccc1NC(=O)c1noc2c1CCC2	inactive
COc1ccccc1NC(=O)CSc1nnc(C)n1CCc1ccccc1	inactive
Cc1ccc(C2CC(c3cccc(Cl)c3)n3nc(N)nc3N2)cc1 (centres undefined)	inactive
COc1ccc(C2CC(c3cccs3)n3nc(N)nc3N2)cc1 (centres undefined)	inactive
CCOc1cc(C)nc(NCCc2ccc(OC)c(OC)c2)n1	inactive
COc1cc(CNCCc2ccccc2F)ccc1OCc1ccc(Cl)nc1	inactive
Cc1ccc(NC(=O)C(C)NC(=O)OCc2ccccc2)cc1C (centres undefined)	inactive
Cc1cc(=O)[nH]c2c1c(C)nn2C1CCCCC1	inactive
O=C(CC1SCCNC1=O)Nc1ccc(Cl)cc1 (centres undefined)	inactive
CSc1nc(NCCCO)c2c3c(sc2n1)CN(C)CC3	inactive
Fc1cccc(-c2cc3nc4c(c(NCc5ccco5)n3n2)CCCC4)c1	inactive

SMILES	outcome
CCC1=NN2C(=N)/C(=C\c3cccn3-c3cccc(Cl)c3)C(=O)N=C2S1	inactive
COc1ccc(NC2CS(=O)(=O)CC2NCc2ccco2)cc1 (centres undefined)	inactive
COc1cccc(S(=O)(=O)N2CCN(c3ccccc3F)CC2)c1	inactive
COc1ccccc1CNC(=O)COC(=O)c1ccc(NC(N)=O)cc1	inactive
O=S(=O)(NCc1ccc2c(c1)OCO2)c1cccc(S(=O)(=O)N2CCOCC2)c1	inactive
COCCN1Cc2cccc(C(=O)NCc3ccccn3)c2C1=O	inactive
Cc1cccc(N2CCN(CC(O)COc3ccc(Cl)cc3)CC2)c1 (centres undefined)	inactive
COCC(=O)NC1CCN(CC(=O)Nc2ccc(OC)cc2[N+](=O)[O-])CC1	inactive
CC(=O)NS(=O)(=O)c1cccnc1Nc1cccc(Cl)c1	inactive
CCc1nnc(NC(=O)c2ccc3c(c2)C(=O)N(C(C)(C)C)C3=O)s1	inactive
N#Cc1cccc(Oc2ccc(S(=O)(=O)N3CCCC3)cn2)c1	inactive
NC(=O)C1CCCN(CC(=O)Nc2ccccc2C(=O)NC2CC2)C1 (centres undefined)	inactive
COC(=O)Cc1cc(=O)n(-c2nc3ccccc3[nH]2)[nH]1	inactive
Cc1cccc(N(CC(=O)N/N=C/c2ccc(OCC(=O)NCc3ccco3)cc2)S(C)(=O)=O)c1C	inactive
CCc1ccc(CNCc2cccnc2)cc1	inactive
Cc1ccc(CNC(=O)COc2ccc3c(c2)CCC3)cc1	inactive
CCn1c(CNc2ccc(C)cc2)nnc1SCC(=O)NCc1ccccc1	inactive
COc1ccc(OC)c(-c2cc(C(=O)NCc3cccs3)no2)c1	inactive
CC1(C)Oc2ccc(C(=O)NC3CCCC3)cc2N(CC(=O)N2CCOCC2)C1=O	inactive
COc1cc(SC)ccc1C(=O)Nc1c(C)cccc1C	inactive
CC(Oc1ccc(Cl)cc1)C(=O)Nc1ncccn1 (centres undefined)	inactive
O=C(CCc1c[nH]c2ccccc12)NC1CC1	inactive
N[C@@H](Cc1c[nH]c2ccccc12)C(=O)O	inactive

SMILES	outcome
Cc1cccc(C)c1N1C(=O)C2ON(c3ccccc3)C(c3ccncc3)C2C1=O (centres undefined)	inactive
Cc1nn(CC(=O)NCc2ccccc2Cl)c(C)c1[N+](=O)[O-]	inactive
O=C(Nc1cnn(Cc2c(Cl)cccc2Cl)c1)c1ccc([N+](=O)[O-])cc1	inactive
Cc1sc2ncnc(OCC(=O)N3CCN(S(=O)(=O)c4ccc(Cl)cc4)CC3)c2c1C	inactive
CC(C)c1nc2sc3c(NCc4ccco4)ncnc3c2c2c1COC(C)(C)C2	inactive
CCCC(=O)NC1=C(Cl)C(=O)c2ccccc2C1=O	inactive
CCC(=O)Nc1cc2c(cc1C(=O)CC)OCCO2	inactive
Cc1ccc(S(=O)(=O)Nc2ccc3nc(C)sc3c2)cc1	inactive
COc1ccc(N2CCN(C(=O)COc3ccccc3)CC2)cc1	inactive
CCOc1ccc(S(=O)(=O)Nc2ccc(S(=O)(=O)N3CCCCC3)cc2)cc1	inactive
CCN1CCN(c2ccc(NC(=O)Cc3ccccc3)cc2)CC1	inactive
CC(=O)N1CCN(c2ccc(NCc3ccc4c(c3)OCO4)cc2)CC1	inactive
Cc1snc(S(=O)(=O)Cc2ccccc2Cl)c1C#N	inactive
COc1ccc(/C=C/CN2CCN(Cc3ccccc3)C(CCO)C2)cc1 (centres undefined)	inactive
CSc1ccccc1NC(=O)c1noc2c1CCC2	inactive
CCCCS(=O)(=O)N1CCCC(C(=O)N2CCOCC2)C1 (centres undefined)	inactive
COc1ccc(C2CC(O)(c3ccccc3)Oc3c(C)ccc(C)c32)cc1 (centres undefined)	inactive
Cn1c2ccccc2c2ccc3c(c21)C(=O)C=CC3=O	inactive
CCOc1cc(C(C(=O)NCC2CCCO2)N(C(=O)Cn2nnc3ccccc32)c2cccc(OC)c2)ccc1O (centres undefined)	inactive
Cc1ccc(CN(C(=O)Cn2nnc3ccccc32)C(C(=O)NCc2ccco2)c2cccs2)cc1 (centres undefined)	inactive
CCCCn1c(SCC(=O)Nc2ccc3c(c2)OCCO3)nnc1C(CC)N(C)C (centres undefined)	inactive
C/C(=N\Nc1ccc2nncn2n1)c1ccc(Br)s1	inactive
COc1cc(Cc2cnc(N)nc2N)cc(OC)c1OC	inactive

SMILES	outcome
O=C1C(C=NC2CC2)=C(O)c2ccccc21	inactive
COc1ccc(Cl)cc1N(CC(=O)Nc1ccc2c(c1)OCCO2)S(C)(=O)=O	inactive
O=C(CN1CCN(CC(=O)Nc2ccc3c(c2)OCO3)CC1)Nc1ccc(F)cc1	inactive
CCn1c(=O)c2cc(C(=O)N(C)c3ccccc3F)sc2c2ccccc21	inactive
CCOC(=O)N1CCC(NC(=O)C2CCN(c3nc(-c4ccc(OC)cc4)no3)CC2)CC1	inactive
O=C(OCC(=O)N1CCN(C(=O)c2ccco2)CC1)c1cc(-c2ccco2)nc2ccccc12	inactive
CCOC(=O)C1CCCN(Cc2ccc(O)c(OC)c2)C1 (centres undefined)	inactive
Cc1cc(C(=O)OC2CCOC2=O)c2ccccc2n1 (centres undefined)	inactive
CC(C)Oc1ccc(C(=O)N(Cc2ccco2)C2CCS(=O)(=O)C2)cc1 (centres undefined)	inactive
CCOC(=O)C1CCCN(C(=O)c2c(-c3ccccc3Cl)noc2C)C1 (centres undefined)	inactive
Cc1oc(-c2ccccc2)nc1C(=O)OCC(=O)NCc1ccc(F)cc1	inactive
O=C(CCCc1c[nH]c2ccccc12)NCc1ccc2c(c1)OCO2	inactive
CS(=O)(=O)N(CC(=O)NCc1ccc2c(c1)OCO2)Cc1ccccc1	inactive
O=C(CSc1nnc2n(C3CCCCC3)c(=O)c3ccccc3n12)OC1CCCCC1	inactive
Cc1cc(Cl)c(S(=O)(=O)NCc2cccnc2)cc1OCC(=O)NC1CCCCC1	inactive
O=S(=O)(c1cccs1)n1nnc2ccccc21	inactive
COc1cc(-c2nnc(SCc3cc(=O)oc4cc(O)c(O)cc34)o2)cc(OC)c1OC	inactive
C=C(c1ccc(OCCO)cc1)c1ccc(OCCO)cc1	inactive
CC(=O)N1CCN(c2ccc(NC(=O)COc3ccc(Cl)cc3Cl)cc2)CC1	inactive
Cc1nc2ccc(NS(=O)(=O)c3ccc(F)cc3F)cc2s1	inactive
CC1(C)C/C(=C(/C#N)C(N)=O)CCO1	inactive
COc1cc2c(cc1OC)C(C(=O)O)C(c1cc(Br)c(O)c(OC)c1)N(C)C2=O (centres undefined)	inactive
